40 compounds from PubChem BioAssay (NCI) can be followed below.

About 83,000 compounds went through this panel and 20% of them were active in at least one assay; those are over-represented in the sample as a whole.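 48-hour exposure, single concentration, 96-well plates; percent growth endpoint where 0 means no net growth. Active: below 10.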 Activity calls are given as the source filed them.

For this assay, the system named is HL-60(TB) leukemia. Description: NCI-60 one-dose screen, 48 h (100 = growth as untreated, 0 = no growth, -100 = all killed). The conditions noted are these: 10 µM unless noted.
With `O=C1/C(=C/C2=Cc3ccccc3OC2)SC(=S)N1c1ccccc1F`, the growth is 87.9% (inactive).

Take `Cc1nc(Nc2ncc(C(=O)Nc3c(C)cccc3Cl)s2)cc(N2CCN(CCCNC(=O)COc3ccc(C4CCC(=O)NC4=O)cc3)CC2)n1` (stereo not given): the growth was 76.3% (inactive).

For the compound `Nc1ccc(-c2ccc3ncnc(N4CCc5cc(F)c(Cl)cc54)c3c2)cn1`, the growth is 22.8% (inactive).

For the compound `O=C(O)c1cccc(-c2ccc(/C=N/NC(=O)c3[nH]c4ccc(Br)cc4c3-c3ccccc3)s2)c1`, the growth is 42.4% (inactive).

For `NC(=O)c1ccc(-c2ccc3ncnc(N4CCc5cc(F)c(Cl)cc54)c3c2)cn1`, the growth was 64.9% (inactive).

As for `Cc1ccc(C(=O)C[n+]2cccc3c4ccccc4ccc32)cc1`, the growth is 1.77% (active).

With `Cc1ccc(C2=NN(c3nc(-c4cc5ccccc5oc4=O)cs3)C(c3ccc(C)cc3)C2)cc1` (stereo not given), the growth was 91% (inactive).

Regarding `O=c1cc(-c2ccccc2)oc2cc(OCCCNCc3ccccc3)cc(O)c12`, the growth is -46.3% (active).

On to `CC(=O)Nc1ccc(-n2cnc3cc(-c4ccc(O)cc4)ccc32)cc1C`, for which the growth is 26.6% (inactive).

As to `FC(F)(F)CN1CCN(CCn2c(C(F)(F)F)cc3c(Cl)ncnc32)CC1`, the growth was -65.2% (active).

In the case of `CN(C)c1nc(NCCNS(=O)(=O)c2ccc(C3=Nc4c(N)nc(N)nc4NC(c4ccc(F)cc4)C3)cc2)nc(Nc2ccc(F)cc2)n1` (stereo not given), the growth is -25.1% (active).

With `O=C1Nc2ccccc2/C1=C/C(=O)c1cc2ccccc2oc1=O`, the growth was 102% (inactive).

Take `Cc1ccc2nc(COc3ccc(C(=O)NNC(=S)NCCc4ccccc4)cc3)[nH]c2c1`: the growth is 99.7% (inactive).

On to `Oc1ccc(Cl)c(Nc2ncnc3c2cnn3CC(Cl)c2ccc(Br)cc2)c1` (stereo not given), for which the growth is 80.5% (inactive).

With `COc1ccc2nc(Nc3cccc(NC(=O)c4ccc(CN5CCN(C)CC5)c(C(F)(F)F)c4)c3)ccc2c1`, the growth is -47.8% (active).

As to `O=S(=O)(Nc1cccc(-n2cnc3cc(-c4ccc(O)cc4)ccc32)c1)C1CC1`, the growth was -19.9% (active).

In the case of `COc1ccc(-c2cc(-c3cc(C(C)C)c(O)cc3C)nn2-c2ccc(S(N)(=O)=O)cc2)cc1`, the growth is 9.51% (active).

Regarding `CCCn1c(NC(=O)c2cccc(C(N)=O)c2)nc2cc(CN3CCCCC3)ccc21`, the growth is 91.4% (inactive).

With `CCCSc1nc(NCCc2c[nH]c3ccccc23)c(C#N)c(-c2ccccc2)n1`, the growth was 70.4% (inactive).

Regarding `CC(=O)Nc1ccc(-c2cn(-c3cccc(C(=O)Nc4ccc(N5CCN(C)CC5)cc4)c3)nn2)cn1`, the growth is 64.6% (inactive).

In the case of `COc1cc(-c2nc3cc(Cl)c(Cl)cc3[nH]2)ccc1OCc1nnc(-c2ccc(Br)cc2)o1`, the growth is -62% (active).

Consider `COc1cc(C2CC(c3ccccc3)=Nc3c(N)nc(N)nc3N2)ccc1Oc1nc(Nc2ccc(F)cc2)nc(N(C)C)n1` (stereo not given), for which the growth was 26.1% (inactive).

For the compound `O=C1Nc2cc(-c3ccc(NS(=O)(=O)c4ccc(-c5ccccc5)cc4)cc3)ccc2/C1=C/c1ccc[nH]1`, the growth is 31% (inactive).

With `C#CCN(C)CCCOc1ccc(N(CC)C(=O)c2cc(C(C)C)c(O)cc2O)cc1Cl`, the growth is -63.8% (active).

Turning to `CCCCCCCCCCCCCCCCCCCC(=O)NCCc1c[nH]c2ccc(OC(=O)NOCCOCCOCCOCCOCCOCCOCCOCCOCCOCCOCCOCCOCCOCCOCCOCCOCCOCCOCCOCCOCCOCCOC)cc12`, the growth was -38.2% (active).

Consider `Cc1ccc2nc(COc3ccc(C(=O)NNC(=S)NC(=O)c4ccccc4)cc3)[nH]c2c1`, for which the growth is 70.7% (inactive).

Take `COc1ccc2nc(Nc3cccc(NC(=O)c4ccc(CN5CCCN(C)CC5)c(C(F)(F)F)c4)c3)ccc2c1`: the growth was -28% (active).

As to `O=c1[nH]n(C(=S)N/N=C/c2ccc(F)cc2)c(=O)c2ccccc12`, the growth is 44.7% (inactive).

As for `C=C1CC[C@@H]2[C@]3(C)COC(c4cn(-c5ccccc5)nc4-c4ccccc4)O[C@@H]3CC[C@@]2(C)[C@@H]1C/C=C1/C(=O)OC[C@H]1O` (stereo not given in full), the growth was -33.7% (active).

With `C/C(=N\N=C\c1ccc(N(C)C)cc1)c1ccc2c(c1)Nc1ccccc1S2`, the growth was 59.2% (inactive).

For the compound `CC(=O)Oc1ccccc1C(=O)[Se]CC(=O)Nc1cccc(C(F)(F)F)c1`, the growth is -14.9% (active).

Take `O=C(CSc1nc2ccccc2c(=O)n1-c1ccc(Cl)cc1)Nc1ccc(-c2nc3ccc([N+](=O)[O-])cc3[nH]2)cc1`: the growth is 85.7% (inactive).

In the case of `COc1cc(/C=C/C(=O)c2ccc(NC(=O)CSc3nnc(-c4c[nH]c5ccccc45)n3-c3ccccc3)cc2)cc(OC)c1OC`, the growth is 38.6% (inactive).

With `O=C(Nc1ccc(I)cc1F)c1cc(-c2ccc(F)cc2F)ccc1O`, the growth is -30.4% (active).

For the compound `CC(C)C1=C[C@@]23CC[C@@H]4[C@](C)(CCC[C@]4(C)C(=O)NCc4ccccc4)[C@H]2C[C@@H]1[C@H]1C(=O)CCC(=O)[C@H]13`, the growth is 53.5% (inactive).

On to `O=C(CNc1nc(-c2ccccc2)cs1)Nc1ccc([N+](=O)[O-])cc1`, for which the growth is 5.69% (active).

In the case of `COc1ccc2ccccc2c1/C=C1\SC(=Nc2ccc(O)cc2)NC1=O`, the growth is -29.9% (active).

Take `COc1cc(/C=C/C(=O)c2ccccc2)ccc1Oc1nc(Nc2ccc(F)cc2)nc(N(C)C)n1`: the growth was 20.5% (inactive).

With `COC(=O)C[C@](O)(CCCC(C)(C)O)C(=O)O[C@H]1C(OC)=C[C@@]23CCC(=O)N2CCc2cc4c(cc2[C@@H]13)OCO4`, the growth was 97.4% (inactive).

In the case of `CC1=C(C(=O)OCc2ccccc2)C(c2ccc(N(C)C)cc2)n2c(nc3ccccc32)N1` (stereo not given), the growth is 73.7% (inactive).
